Mtb bLac sens: beta-lactam sensitization of Mtb H37Rv | inhibition, % at 25 µM | hit rate 0.27% among 330,000 | M. tuberculosis H37Rv growth with meropenem, percent inhibition; call rule not given here;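 note: growth measured after seven days incubation then overnight dye step; 0% = bacteria only wells and 100% = bacteria with antibiotic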
CCHF vOTU inh-1: blocks the CCHF virus ovarian tumor domain protease; CCHFV vOTU protease, Pep-AMC fluorescence; inhibition, % at 11.5 µM; AID 651958; hit rate 0.55% among 370,000; note: 0% = vehicle wells with enzyme and 100% = no enzyme wells
GDH-TPI inh: counter-screen for M. tuberculosis FBA inhibitors: GDH-TPI coupled enzymes; GDH-TPI coupled enzyme counterscreen, NADH absorbance; inhibition, % at 4.8 µM; hit rate 1.2% among 360,000;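 note: 0% = DMSO wells and 100% = wells lacking the enzyme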
Mtb FBA inh: Mtb fructose-bisphosphate aldolase inhibition | AID 588726 | purified M. tuberculosis FBA, fluorescence read-out | hit rate 2.3% among 360,000 | inhibition, % at 1 µM; in the data active = inhibition above about 27%;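 note: 0% = vehicle and 100% = reference inhibitor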
Target sequence (P9WQA3 whole entry, looked up): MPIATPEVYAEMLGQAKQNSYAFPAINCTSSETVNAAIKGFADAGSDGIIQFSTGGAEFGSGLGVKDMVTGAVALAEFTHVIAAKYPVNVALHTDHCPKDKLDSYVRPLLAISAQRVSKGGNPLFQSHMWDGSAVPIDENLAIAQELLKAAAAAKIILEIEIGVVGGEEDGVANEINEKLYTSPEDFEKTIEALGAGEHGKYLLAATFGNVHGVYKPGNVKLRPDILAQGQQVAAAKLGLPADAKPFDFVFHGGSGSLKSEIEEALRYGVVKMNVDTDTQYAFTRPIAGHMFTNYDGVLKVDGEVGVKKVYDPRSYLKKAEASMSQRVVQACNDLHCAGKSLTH
MazF activator: MazEF (E. coli) toxin RNase activation; FAM/BHQ RNA-DNA oligo cleavage fluorescence, 5 h; activation, % at 20 µM; hit rate 0.32% among 350,000; AID 504720; in the data active = activation above about 50%
Target sequence (P0AE70 whole entry, looked up): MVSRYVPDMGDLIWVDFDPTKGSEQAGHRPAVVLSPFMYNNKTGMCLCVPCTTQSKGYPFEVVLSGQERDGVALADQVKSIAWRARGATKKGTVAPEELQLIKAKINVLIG
CCHF vOTU inh-2: CCHFV vOTU protease inhibition, confirmation. shares compounds with CCHF vOTU inh-1. hit rate 17% among 1,900. Recombinant CCHFV vOTU, Pep-AMC fluorescence. inhibition, % at 11.5 µM
Active calls of the source: *; ? = inconclusive; . = no result shown. Most compounds without a hit are left out; they make up all but 4% or so of the library. Cut-off read from the data, not from the text of the source, unless noted: active = inhibition above about 30%; inactive = the rest.

SMILES | Mtb bLac sens | CCHF vOTU inh-1 | GDH-TPI inh | Mtb FBA inh | MazF activator | CCHF vOTU inh-2
COC(=O)C1CCN(C(=O)CCn2nnc(-c3cccs3)n2)CC1 | . | 0 | . | . | . | .
CCN(CC)Cc1c(C(=O)N/N=C/c2cccc3ccccc23)nnn1-c1nonc1N | 3 | 0 | 15 | 0 | -15 | .
C[C@@H]1CN([C@@H](C)CO)C(=O)CCCn2cc(nn2)CO[C@H]1CN(C)C(=O)Nc1ccnc(N2CCOCC2)c1 | . | 1 | . | . | . | .
COCCCN1C(=O)C(CC(=O)NCCN2CCOCC2)CC(C(=O)N2CCOCC2)=C1C (stereo not given) | . | 39* | . | . | . | -18
COc1ccc(S(=O)(=O)n2nc(OC(=O)c3ccc(C)cc3)cc2N)cc1 | -2 | 35* | 4 | 2 | 1 | -7
CCn1c(Cc2cccs2)nnc1SCC(=O)Nc1ccccc1-c1ccccc1 | . | -4 | . | . | . | .
CC(C)(C)c1ccc(-c2nnc(SCC(=O)Nc3cccc4ccccc34)n2Cc2ccco2)cc1 | . | 25 | . | . | . | .
CN1CCc2c(sc3c2c(=O)n(-c2ccccc2)c2nnc(SCc4ccccc4)n32)C1 | 10 | 31* | 12 | 3 | 10 | -7
COc1ccc(N2C(=O)c3cccc4cccc(c34)C2=O)cc1 | -6 | 11 | 6 | -3 | 7 | .
COC(=O)c1ccc(COc2nc(C)cc(C)c2C#N)o1 | -7 | 32* | 8 | 2 | -11 | -2
CCCCCCCCNS(=O)(=O)/C=C/c1ccccc1CNC(=O)OC(C)(C)C | . | 36* | . | . | . | 16
O=C(O)c1cc(-c2cccc3ccccc23)nc2ccccc12 | 1 | 10 | 0 | 11 | 7 | .
COc1ccccc1C(=O)NC(=S)Nc1ccccc1N1CCCC1 | ? | 41* | -4 | 3 | . | 11
CCN1C(=O)N(CC)c2cccc3cccc1c23 | -9 | -8 | 15 | 2 | 1 | .
C=CCNC(=O)c1cccc2c1C(=O)c1ccc(N3CCOCC3)cc1S2(=O)=O | -1 | 31* | 2 | -7 | -21 | -7
CCc1c(C)c(C#N)c2nc3ccccc3n2c1NCC1CCCO1 (stereo not given) | -7 | -3 | 8 | 6 | 4 | .
O=S1(=O)N=C(N(CCO)/N=C/c2ccncc2)c2ccccc21 | -1 | 30* | 20 | -1 | -2 | -8
NC(=O)CC(NC(=O)Cc1ccc(Br)cc1)c1ccc(NCCN2CCCC2)c([N+](=O)[O-])c1 (stereo not given) | -9 | 34* | -7 | -2 | 9 | -14
CCN=C1NC(c2ccc(F)cc2)C(C(=O)OC)=C(C)N1Cc1cccc(C(F)(F)F)c1 (stereo not given) | . | 36* | . | . | . | -12
O=C(CSc1nnc(-c2ccccn2)n1-c1ccccc1)Nc1ccc2c(c1)OCCO2 | . | -6 | . | . | . | .
Cc1ccccc1NC1=C/C(=N\S(=O)(=O)c2ccc(C(=O)O)cc2)c2ccccc2C1=O | 75 | 107* | 5 | -5 | -20 | 101*
Cc1[nH]n(-c2cccc3ccccc23)c(=O)c1/C=N/c1sc2c(c1C#N)CCC2 | -8 | 6 | 11 | 3 | -9 | .
c1coc(-c2nc(-c3ccco3)c(-c3ccco3)nc2-c2ccco2)c1 | -7 | 35* | 28 | 32* | 6 | -14
Oc1c(CN2CCCCC2)ccc2cccnc12 | . | 31* | 2 | 0 | 4 | -19
COC(=O)C1CN(Cc2cn(CCC3OCCO3)nn2)CCS(=O)(=O)N1Cc1ccc(OC)cc1 (stereo not given) | . | -9 | . | . | . | .
SMILES | Mtb bLac sens | CCHF vOTU inh-1 | GDH-TPI inh | Mtb FBA inh | MazF activator | CCHF vOTU inh-2
O=S(=O)(Nc1cc2nc3ccccc3nc2n1Cc1ccccc1)c1ccc(Cl)cc1 | -1 | 111* | 8 | 12 | 30 | 67*
Nc1nc(NCc2ccccc2)nc(NCc2ccccc2)c1[N+](=O)[O-] | 2 | 1 | 14 | 0 | 2 | .
Nc1ccc(-c2nc3ccc([N+](=O)[O-])cc3[nH]2)cc1 | -3 | 22 | 22 | 2 | 2 | .
C=CCN(C)CC#Cc1ccc(C)cc1 | . | 2 | . | . | . | .
COC(=O)[C@]12C[C@H](CC(=O)NCCCCc3ccccc3)C(=O)N(Cc3ccc(Cl)cc3Cl)C1=C[C@H](COCc1ccccc1)O[C@@H]2C | . | 11 | . | . | . | .
CCCCCCCCN1C(=O)[C@@H](CC(=O)NCc2cccc(C(F)(F)F)c2)C[C@@]2(C(=O)OC)C1=C[C@H](C(C)C)O[C@@H]2C1CC1 | . | 30* | . | . | . | 31*
COC(=O)[C@]12C[C@H](CC(=O)NCc3cccc(C(F)(F)F)c3)C(=O)N(CCc3ccc(OC)c(OC)c3)C1=C[C@H](C(C)C)O[C@@H]2C1CC1 | . | 25 | . | . | . | .
CCOC(=O)Nc1ccc(Oc2ccccc2)cc1 | 81 | -2 | -14 | 5 | 5 | .
CC1(Cc2ccc(C(F)(F)F)o2)C(=O)Nc2cc(-c3ccc(F)cc3F)ccc21 (stereo not given) | . | 39* | -5 | -2 | . | -1
O=C([C@@H]1C[C@H]1c1ccccc1)N1CC[C@H]2[C@H](CCCN2Cc2cc(F)cc(F)c2)C1 | . | 6 | . | . | . | .
CN(C)CCCN=c1cc(-c2ccccc2)oc2ccc(Cl)cc12 | . | 9 | 8 | 3 | 20 | .
COC(=O)[C@]12C[C@H](CC(=O)NCC3CCCCC3)C(=O)N(Cc3ccco3)C1=C[C@H](C(C)C)O[C@@H]2C1CC1 | . | 18 | . | . | . | .
Cc1ccc(S(=O)(=O)NC(=O)Cn2nnc(-c3ccccc3)c2COc2ccc3ccccc3c2)cc1 | . | 34* | 4 | 2 | . | 2
CCc1ccccc1NC(=O)CNC(=O)c1cc(C2CC2)nn1-c1ccccc1 | 100 | 39* | 1 | 1 | -2 | -2
CC(C)N1CC2(CC(c3ccccc3F)=NO2)CN1C(=O)c1ccc(C(C)(C)C)cc1 (stereo not given) | . | 35* | -10 | -2 | 2 | -4
CCCCCCCCN1C(=O)[C@H](CC(=O)NCc2ccccc2)C[C@@]2(C(=O)OCC)CCCC=C12 | . | 33* | . | . | . | 5
CN(C)c1ccc(N/C=C/C(=O)C(C)(C)C)cc1 | 12 | 59* | 22 | -4 | 1 | 11
COc1ccc(CN2C(=O)c3cccnc3C2O)cc1 (stereo not given) | -5 | -1 | -6 | 0 | -2 | .
Cc1ccccc1-n1c(SCC(=O)NCC2CCCO2)nc2c([nH]c3ccccc32)c1=O (stereo not given) | 6 | 9 | 7 | 2 | 5 | .
COc1cc(C(=O)Nc2cc3c4c(c2)CC(=O)N4CCC3)cc(OC)c1OC | -8 | 34* | -7 | 0 | -5 | -10
N#C/C(=N\Nc1ccc(Cl)cc1)C(N)=S | 25 | 4 | 4 | -18 | 2 | .
CCCCCCC(=O)N=Nc1c(O)[nH]c2ccc([N+](=O)[O-])cc12 | 0 | 4 | 2 | 3 | 14 | .
COc1ccc2c(c1)CNC2CS(=O)(=O)NCc1ccc(F)cc1 (stereo not given) | . | -6 | . | . | . | .
CC1=NN(c2ccc(C(=O)O)cc2)C(=O)/C1=C\c1ccc(OC(=O)c2cccs2)cc1 | 98 | 55* | 10 | -3 | 15 | 7
O=C1C=C(Nc2ccccc2O)c2ccccc2C1=O | 98 | 97* | 10 | -4 | -41 | 74*
